Assay outcomes: PubChem BioAssay, National Center for Advancing Translational Sciences (NCATS)
HEK293 tox = cytotoxic compounds in HEK 293 cells | Potency, µM (titrated, usually from 115 µM), without a hit: at the highest dose activity change, negative = cytotoxicity, most hits filed as inhibitors | HEK 293 viability, ATP luminescence (CellTiter-Glo), 48-72 h | hit rate 6.6% among 94,000; note: nearly all actives have a fitted effect of over 60% in size
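CellTiter-Glo luminescence (cellular ATP) was read after 48 or 72 hr of compound exposure at 37 degree Celsius. Cells were HEK 293 plated at 250 cells/well.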
NIH3T3 tox = kills NIH 3T3 cells; Potency, µM (titrated, usually from 96.7 µM), without a hit: top-dose activity change, negative = cytotoxicity, actives largely listed as inhibitors; hit rate 4.3% among 94,000; NIH 3T3 viability, CellTiter-Glo ATP luminescence, 48-72 h; AID 1345082; note: nearly all actives have a fitted effect of over 55% in size
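Mouse fibroblast NIH 3T3 cells, 400 per well, received compound via pintool and were incubated for 48 or 72 hr prior to CellTiter-Glo ATP luminescence measurement.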
Luciferase inh = Photinus pyralis luciferase inhibition; P08659; purified P. pyralis luciferase, luminescence, biochemical; Potency, µM (highest dose often 115 µM), hits mostly inhibitors; hit rate 2.5% among 76,000; AID 1347043; note: nearly all actives have a fitted effect of over 65% in size
Target sequence (P08659 whole entry, looked up): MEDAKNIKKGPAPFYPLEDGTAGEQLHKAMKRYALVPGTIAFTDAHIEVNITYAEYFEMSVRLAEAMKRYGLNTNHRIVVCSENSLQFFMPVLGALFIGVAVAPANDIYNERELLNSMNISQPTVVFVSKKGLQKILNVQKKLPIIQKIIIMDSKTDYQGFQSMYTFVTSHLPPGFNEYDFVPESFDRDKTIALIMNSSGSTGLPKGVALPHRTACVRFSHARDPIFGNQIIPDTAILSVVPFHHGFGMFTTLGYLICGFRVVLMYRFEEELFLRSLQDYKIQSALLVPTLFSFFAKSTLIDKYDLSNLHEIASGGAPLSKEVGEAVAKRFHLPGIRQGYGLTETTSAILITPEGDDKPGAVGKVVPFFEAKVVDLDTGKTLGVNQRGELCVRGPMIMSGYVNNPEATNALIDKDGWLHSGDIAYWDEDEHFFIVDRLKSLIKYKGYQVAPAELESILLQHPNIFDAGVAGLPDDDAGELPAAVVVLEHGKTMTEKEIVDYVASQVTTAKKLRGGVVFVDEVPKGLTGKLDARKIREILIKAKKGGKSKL
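Inhibitors were tested against purified firefly luciferase in a biochemical, low-substrate format (both substrates at 10uM) and luminescence measured with a CCD imager.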
NPR1 antag = blocks ANP-stimulated signaling of human Npr1 receptor; HEK293 hNpr1 GloSensor cGMP, ANP-stimulated luminescence; Potency, µM (titrated, usually from 46.3 µM), without a hit: at the highest dose activity change, negative = inhibition, most hits filed as inhibitors; hit rate 1.6% among 76,000; P16066; calls by dose curve; note: nearly all actives have a fitted effect of over 60% in size
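HEK293 cells stably expressing human Npr1 and cGMP GloSensor pGS-40F, loaded 2 h with 2% GloSensor reagent, given compound 30 min at room temperature. Luminescence read before and 20 min after 0.1 nM hNppA.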
Numbers without * were called inactive; i = inactive; ? = inconclusive; · = not tested or not shown; ! = not active in a repeat; [ ] = remark or other dose. Sampled rows, rich in hits. Any-hit rate of the full collection: about 11%. Unless noted, calls come from the whole dose curve; as a rule, active = well fitted curve in the direction sought with a large enough effect; inconclusive = small, poorly fitted or top-dose-only effect, or another doubt; inactive = no such curve, though single readings can be large; an effect the other way counts as inactive or inconclusive. % is set by controls: 0 for no effect and ±100 for the full control effect; potency is the fitted concentration of half-maximal effect.

SMILES | HEK293 tox | NIH3T3 tox | Luciferase inh | NPR1 antag
COc1ccc(CN2CC3(COCC2=O)CN(c2ccccc2)C3)cc1F | ? | ? | i | -18.2%[70.6 µM]
COc1ccc(Cn2c3c(c(=O)n2Cc2ccccc2)CCN(C(=O)c2nc4ccccc4[nH]2)C3)cc1 | ? | 20µM* | i | -19.9%
CC(=O)Nc1ccc(CNC[C@H]2Cn3c(-c4ccc5c(c4)OCCO5)cnc3CO2)cc1 | -21.7%[172 µM] | -23.8%[174 µM] | i | -20.4%[70.6 µM]
COc1ccc(CNC(=O)C2CCCN2Cc2cccc(-c3ccc(C)c(Cl)c3)c2)cc1 (configuration not stated) | 35.5µM* | 31.6µM* | · | ·
Cn1cc(C(=O)N2CCOc3c(O)cc(-c4csc5ccccc45)cc3C2)cn1 | 25.1µM* | ? | i | -17.3%
COc1ccc(C2(C(=O)NCC3CCCCC(=O)N3)CC2)cc1 (configuration not stated) | -1.4% | -7.3% | · | ·
COc1ccc(-c2noc([C@@H]3Cc4nc[nH]c4CN3Cc3ccc(C)cc3)n2)cc1 | 89.1µM* | ? | 63.1µM* | -24.9%[70.6 µM]
CN(C)c1ccc(-c2nnc([C@H]3CCN(Cc4ccccn4)C3)o2)cc1 | ? | -28.3%[174 µM] | ? | 2.3%[70.6 µM]
c1cncc(-c2ccnc(NCCCN3CCCc4ccccc43)n2)c1 | ? | 22.4µM* | i | -18.1%
Cc1nn(-c2ccccc2)c2c1C(C1CC1)N(C1CCN(C(=O)Cc3ccc(F)cc3)C1)C2=O (configuration not stated) | 35.5µM* | ? | · | ·
O=C(Cc1ccc(F)cc1)N1CCC(C(=O)N2CCC(c3nc4ccncc4[nH]3)C2)CC1 (configuration not stated) | -28.8% | -19.4% | · | ·
O=C(Nc1ccccc1)c1ccc2c(c1)OCCN(c1ccccc1)C2 | 112µM* | -62.5%[138 µM] | ? | ?
Cc1cccc(C(=O)N2C(C(=O)NC(C)c3ccccc3)COC23CCC(C)CC3)c1 (configuration not stated) | ? | ? | i | 5.8%
COc1ccccc1-c1cnc(NCc2ccccc2)c2c1CCO2 | ? | 25.1µM* | i | -12.4%[70.6 µM]
COCCNC(=O)Cc1c[nH]c2ncc(-c3ccc(OC)cc3)cc12 | ? | 22.4µM* | ? | -4.0%[70.6 µM]
CN(C)S(=O)(=O)N1CCc2nc3cc(-c4ccccc4)[nH]n3c(=O)c2C1 | -2.2% | -18.4% | 0.447µM* | 2.3%
CNC(=O)c1c(-c2cnn(C)c2NCCc2ccccc2)noc1C | ? | -13.1%[138 µM] | i | 3.9%[70.6 µM]
COc1ccc(C2=NOC3(CCCN([S+](=O)([O-])c4cccc(OC)c4)C3)C2)cc1 (configuration not stated) | ? | -25.5% | · | ·
Cc1ccc(OCc2nc(C3CN(C(=O)c4cc(C)n(C)n4)C3)no2)cc1 | ? | ? | i | -8.0%
CN(C)c1ccc(-n2c(=O)c(C(=O)NCC(F)(F)F)nc3cccnc32)cc1 | i | -16.9% | · | ·
COc1ccc(OC)c(CN2C[C@H]3[C@H](C2)[S+](=O)([O-])C(C)(C)C(=O)N3CCOc2ccccc2)c1 | ? | ? | i | 2.7%
COCCCNc1ncnc2c1CN(C1CCCCC1)C(=O)CN2C | i | -6.8% | · | ·
COc1ccc(NC(=O)c2ccc3c(c2)NC(C)(COc2ccccc2)CO3)cc1OC (configuration not stated) | ? | ? | i | -16.9%[70.6 µM]
O=C(CC1CCCC1)Nc1cnc(-c2cccnc2)nc1 | 1.8% | -5.6% | ? | -14.4%
Fc1ccc(-c2cnc3n2C[C@H](CNCc2ccc4c(c2)OCO4)OC3)cc1 | 100µM* | 89.1µM* | i | ?
SMILES | HEK293 tox | NIH3T3 tox | Luciferase inh | NPR1 antag
Cn1nccc1-c1ccc2ncn(-c3ccccc3)c(=O)c2n1 | i | ? | ? | -1.8%[70.6 µM]
Cn1cc(-c2cnc(Nc3cncnc3)c3c2CCO3)cn1 | -10.6%[172 µM] | 100µM* | i | 0.6%[70.6 µM]
COCCOC1CCN(S(=O)(=O)Cc2ccccc2)CC1 | 14.4% | i | i | 0.6%
CCOC(=O)C[C@@H]1C[C@@H](C(C)C)[C@H](CNC(=O)C(C)(C)C)C=C1C | ? | ? | i | 3.3%[70.6 µM]
COc1ccc(C(=O)N2CCCN(c3cc(-c4ccc(F)cc4)[nH]n3)CC2)cc1 | ? | ? | i | ?
COc1ccccc1CC(=O)N1CCCN(CCc2ccccc2)c2ccccc21 | 39.8µM* | ? | i | -10.9%
CCN1CCN(Cc2cc(C)cc(CN(C)Cc3ncc(C)[nH]3)c2C)CC1 | ? | -25.9% | 39.8µM* | -1.8%
O=C1c2cc(N3CCOCC3)nc(-c3cccc(CO)c3)c2CN1Cc1ccccc1 | 79.4µM* | -80.4%[138 µM] | i | -0.6%[70.6 µM]
Cc1nc2c(c(-c3ccc(O)cc3)n1)CN(C(=O)Nc1ccccc1)CCC2 | i | -7.2% | i | 1.5%
Cc1ccc(C(=O)N2CCC(c3n[nH]c(=O)n3-c3ccc(C)cc3)CC2)cc1 | 8.7% | ? | i | -19.6%
COc1c[nH]c(CN2CCCC(CCc3ccccc3C)C2)cc1=O (configuration not stated) | -26.1% | -11.0% | i | 0.3%
Cc1ccc(CNC(=O)N2CCCC(c3noc(COc4ccccc4)n3)C2)cc1 (configuration not stated) | ? | ? | i | -9.3%
O=C(c1ccco1)N1CC(Oc2ccc(-c3nc(-c4ccccc4)no3)cc2)C1 | 20µM* | 28.2µM* | ? | ?
CC(C)C(=O)N[C@H]1C[C@@H](Cc2cc(COc3ccccc3)on2)C1(C)C | 39.8µM* | 63.1µM* | ? | ?
O=C(c1ccc(C(F)(F)F)cc1)N1CCC2(CC1)CC(c1cccc(C(F)(F)F)c1)=NO2 | 39.8µM* | ? | i | -26.2%
Fc1ccc(-c2cnc([C@@H]3COCCN3Cc3cccnc3)[nH]2)c(F)c1 | ? | ? | i | -10.9%[70.6 µM]
CCOc1ccc(CN2CCC(CO)(Cc3ccccc3Cl)CC2)cc1 | 79.4µM* | ? | i | 2.1%
O=C(NC1CCN(Cc2ccc(-c3ccsc3)cc2)C1)c1ccncc1 (configuration not stated) | 39.8µM* | ? | · | ·
COc1cccc([S+](=O)([O-])N2CCC3(C2)C(=O)N(C)c2ccccc23)c1 (configuration not stated) | ? | -27.1% | i | 0.0%
CCCNC(=O)c1cccc2c1CCN2S(=O)(=O)c1ccccc1F | ? | -18.6% | i | -24.9%
O=C(N[C@H]1[C@H](O)[C@H](O)C[C@@H]1c1ccc(C(F)(F)F)nc1)c1ccc2c(c1)OCCO2 | -7.9%[172 µM] | -21.6%[174 µM] | i | -2.0%[70.6 µM]
Cc1nc2cccnc2n1CC1CCCN(S(=O)(=O)Cc2ccc(Cl)cc2)C1 (configuration not stated) | 31.6µM* | ? | i | ?
Cc1noc(C)c1-c1cc2cc(CO)oc2c(N2CCN(c3ccccn3)CC2)n1 | 70.8µM* | ? | i | -15.3%[70.6 µM]
C=CCOc1c(OC)ccc2c1CN(C1CCCC1)C(=O)CCN2CC(O)Cc1ccccc1 (configuration not stated) | 44.7µM* | ? | · | ·
